# Screening results from PubChem.
# A selection: hits, their analogues and other compounds. The true share with any hit is near 2.4%.
# Cruzain Triton – qHTS Assay for Promiscuous and Specific Inhibitors of Cruzain (with detergent); Potency, µM, inactives show max response, negative = inhibition, most hits filed as inhibitors; 200,000 compounds, 0.43% hits; Cruzipain (Trypanosoma cruzi), P25779; purified cruzain, Z-FR-AMC fluorescence, 0.01% Triton;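 further: plate controls were neutral wells for no effect and buffer without enzyme for full effect; nearly all actives have a fitted effect of over 40% in size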
# Target sequence (P25779 123-467 limits assumed): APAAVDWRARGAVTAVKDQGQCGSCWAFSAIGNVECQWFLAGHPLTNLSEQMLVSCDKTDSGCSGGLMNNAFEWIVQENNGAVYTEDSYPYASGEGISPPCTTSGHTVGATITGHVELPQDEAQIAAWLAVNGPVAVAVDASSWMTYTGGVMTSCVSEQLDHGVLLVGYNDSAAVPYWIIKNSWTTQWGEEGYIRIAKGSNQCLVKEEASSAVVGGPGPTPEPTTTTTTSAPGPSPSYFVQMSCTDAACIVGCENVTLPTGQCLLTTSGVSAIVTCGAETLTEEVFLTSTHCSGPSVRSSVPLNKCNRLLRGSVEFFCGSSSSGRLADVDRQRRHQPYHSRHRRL
#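 Enzyme 1.5 nM, Z-FR-AMC 2 uM, NaOAc 100 mM pH 5.5, DTT 5 mM, Triton X-100 0.01%; 15 min RT compound preincubation; kinetic ex360/em450, 60 s delta.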
# Cruzain inh noDet – qHTS Assay for Promiscuous and Specific Inhibitors of Cruzain (without detergent). purified cruzain, Z-FR-AMC fluorescence, no detergent. Potency, µM, inactives show max response, negative = inhibition, hits mostly inhibitors. 200,000 compounds, 2.3% hits. AID 1476, 2009;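 further: plate controls were enzyme without inhibitor for no effect and buffer without enzyme for full effect; nearly all actives have a fitted effect of over 40% in size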
#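 Purified cruzain at 1.5 nM, pre-incubated 15 min with compound at room temperature in 100 mM sodium acetate pH 5.5, 5 mM DTT, 0.00005% Triton X-100. Reaction started with 2 uM Z-FR-AMC; AMC fluorescence increase over 60 s gives rate.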
# * = called active by the depositor; ? = inconclusive. The call rests on the fitted dose curve; in most records, active means well fitted curve in the direction sought with a large enough effect; inconclusive means small, poorly fitted or top-dose-only effect, or another doubt; inactive means no such curve, though single readings can be large; an effect the other way counts as inactive or inconclusive. Potency means the concentration at half of the fitted maximal effect.
SMILES,Cruzain Triton,Cruzain inh noDet
CC(=O)COC(=O)CNC(=O)c1ccc(Br)cc1,-24%,-24%
c1ccc(Nc2nc(N3CCCC3)nc(N3CCCC3)n2)cc1,-11%,-15%
O=c1oc(-c2ccccc2)nc2c1C1(CCCCC1)Cc1ccccc1-2,-1%,25µM*
Cc1oc(C)c2c(=O)cc(-c3ccc4c(c3)OCO4)cc(OC(=O)c3ccccc3Cl)c12,-2%,-4%
COc1ccc(Cl)cc1NC(=O)c1cc(-c2ccccc2O)n[nH]1,-2%,10µM*
CCCCCc1nn2cc(-c3ccccc3)nc2s1,-2%,6%
CCCCOP(=O)(OCCCC)C(Nc1ccccc1)c1ccc2c(c1)OCO2 (configuration not stated),-12%,6%
Cc1cccc(NC(=O)c2cc(=O)c3ccccc3o2)n1,5%,9%
Cc1nc(SCC(O)CCl)c([N+](=O)[O-])[nH]1 (configuration not stated),-2%,4%
O=C(Nc1ccc2nc(-c3cccs3)[nH]c2c1)c1cccs1,3%,18%
CCn1c2ccccc2c2cc(NC(=O)c3cc(OC)cc(OC)c3)ccc21,-6%,?
CCOc1ccc2nc(NC3=NCN(Cc4ccco4)CN3)nc(C)c2c1,-3%,-4%
CCCCOC(=O)c1ccc(-c2ccc(/C=N/NC(=S)NCC)o2)cc1,7%,25µM*
COc1ccccc1NC(=O)c1c(C)cc(C)nc1SCC(=O)Nc1cccc(C)c1,-5%,-4%
O=C(N/N=C\c1ccc(CN(Cc2ccc(Cl)cc2)S(=O)(=O)c2ccccc2)o1)C(=O)Nc1ccc(F)cc1,2%,7.9µM*
CCOc1ccc(-n2nc3ccc(NC(=O)c4ccc5c(c4)OCCO5)cc3n2)cc1,-3%,13µM*
CC1Cc2ccccc2N1C(=O)CSc1nc2ccccc2n1CC(=O)N1CCOCC1 (configuration not stated),-4%,27%
COc1cccc(CNC(=O)c2cc(S(=O)(=O)N3CCCCC3)c[nH]2)c1,-3%,4%
Cc1ccc(-c2cc(C(F)(F)F)n3ncc(-c4ccccc4)c3n2)cc1,-1%,-4%
COc1ccc(C(c2sc3nc(C)nn3c2O)N2CCC(O)CC2)cc1OC (configuration not stated),5%,12%
COc1ccc(-n2c(C(C)n3nc(C)c([N+](=O)[O-])c3C)n[nH]c2=S)cc1 (configuration not stated),-2%,-3%
Cn1c(C(=O)NCCN2CCc3ccccc3C2)cc2c(=O)n(C)c3ccccc3c21,25µM*,?
Cc1nc2cc(C(=O)OCC(=O)N(CC(C)C)C3CCS(=O)(=O)C3)ccc2n1-c1ccccc1 (configuration not stated),2%,?
CCCOc1ccc(/C=N/NC(=S)Nc2ccccc2[N+](=O)[O-])c(O)c1,-5%,4µM*
CCNc1oc(-c2ccc(OC)cc2)nc1S(=O)(=O)c1ccc(Br)cc1,-3%,-1%
SMILES,Cruzain Triton,Cruzain inh noDet
CN(C)c1cccc(C(=O)OC(C(=O)Nc2ccc(Cl)cc2C(F)(F)F)c2ccccc2)c1 (configuration not stated),-11%,?
Cc1ccc(C(=O)N/C(=C/c2ccc(F)cc2)C(=O)NCc2ccncc2)cc1,0%,3%
CCOC(=O)C1=C(CSc2nc3c(cc2C#N)CN(C)CC3)OC(N)=C(C#N)C1c1ccc(Cl)cc1 (configuration not stated),-7%,-17%
O=C(OCN1C(=O)c2ccccc2C1=O)C1CCCCC1,-1%,-26%
O=C(Nn1c(O)c(C=C2N=c3ccccc3=N2)sc1=S)c1ccccc1Cl,-13%,-29%
Cc1cc(C)cc(-n2c(SCC(=O)Nc3ccc4c(c3)OCCO4)nc3c([nH]c4ccccc43)c2=O)c1,0%,?
O=C(Nc1cccnc1Cl)C1c2ccccc2Oc2ccccc21,3%,1%
COc1cc(/C=C/C(=O)OCC(=O)NCC2CCCO2)ccc1OCC#N (configuration not stated),-7%,-13%
N#Cc1c(Sc2ncc(C(F)(F)F)cc2Cl)nsc1C/C=N\OCc1c(F)cccc1Cl,-6%,4µM*
Cc1ccc(S(=O)(=O)N/N=c2\oc3ccccc3cc2C(=O)Nc2cccc(C)c2)cc1,-2%,7.9µM*
Cc1cccc(OCCCC(=O)Nc2ccc(N3CCCCC3)cc2)c1C,5%,20µM*
CC(C)=CC(=O)Nc1nnc(-c2ccccc2)s1,6%,?
N#Cc1nc(-c2ccc(F)cc2)oc1NCCN1CCOCC1,-4%,-3%
Cc1ccc2c(c1)nnn2C1CCN(S(C)(=O)=O)CC1,1%,-4%
Cc1ccc(S(=O)(=O)N2CCCC2C(=O)n2nc(C)cc2C)cc1 (configuration not stated),-4%,4%
Cc1ccccc1-c1nc(-c2ccc(NC(=O)c3ccc4c(c3)OCO4)cc2)no1,-1%,7.9µM*
COc1ccccc1-n1c(SCC(=O)NC2CCS(=O)(=O)C2)nc2cc([N+](=O)[O-])ccc21 (configuration not stated),-2%,?
O=S(=O)(c1ccc2nc(Nc3cccc(F)c3)ccc2c1)N1CCCC1,-17%,-29%
O=C(Nc1ccccc1N1CCN(C(=O)c2ccccc2)CC1)c1cc2ccccc2o1,-8%,0.16µM*
Oc1ccc(Nc2nc(-c3ccc(Cl)cc3)nc3ccccc23)cc1,-8%,?
O=C(NNS(=O)(=O)c1ccccc1)c1cc2cc3ccccc3nc2s1,-7%,-7%
CCOC(=O)/C(C#N)=N/Nc1ccc(S(=O)(=O)N2CCc3ccccc32)cc1,-7%,25µM*
C(=C\c1ccccc1)/C=N/Nc1nc2ccccc2s1,-9%,?
CC(=O)c1ccc(-c2ccc(-c3cc(=O)oc4c(C(C)C)ccc(C)c34)cc2)cc1,-2%,8.9µM*
CCOC(=O)c1c(NC(=O)C2=C(C)NC(=S)NC2c2ccc(C)cc2)sc(C)c1C (configuration not stated),-8%,20µM*
SMILES,Cruzain Triton,Cruzain inh noDet
CCOc1cc2c(C#N)c(N3CCCCC3)nc(N)c2c(N)n1,-9%,-11%
CC(C)c1ccc(Nc2cc(C(=O)NCc3cccs3)c3ccccc3n2)cc1,-3%,10µM*
Cc1ccc(NC(=O)CSc2nsc(SCC(=O)Nc3ccc(C)cc3C)c2C#N)c(C)c1,-8%,10µM*
CCCC1=NN2C(=N)/C(=C\c3cc(C)n(-c4cc(C)cc(C)c4)c3C)C(=O)N=C2S1,-7%,?
CC1(C)CC(=O)C/C(=N\NC(=O)Cc2ccccc2)C1,0%,-18%
O=C(NCc1cccnc1)NC1(C(F)(F)F)Oc2ccc(Cl)cc2O1 (configuration not stated),-4%,0%
Cc1ccc(C)c2sc(NC(=O)c3ccc(N4C(=O)CCC4=O)cc3)nc12,2%,20µM*
C/C(=N/NS(=O)(=O)c1ccc(Cl)cc1)c1cccc(NC(=O)c2ccc(Cl)cc2Cl)c1,1%,25µM*
CCCc1nnc(SCC(=O)N2CCCCC2C)n1CC1CCCO1 (configuration not stated),2%,-1%
